# Source: PubChem BioAssay
# In the library only some 19% were active in any assay of this set; here they are far more common.
# TDP1 cell CPT – growth inhibition of DT40 Tdp1-/-;hTDP1 cells with camptothecin (screen for TDP1 inhibitors); chicken DT40 Tdp1-/-;hTDP1 cells + 20 nM CPT, ATP luminescence, 48 h; Potency, µM (doses to about 46.2 µM), without a hit: top-dose activity change, negative = growth inhibition, actives largely listed as inhibitors; 420,000 tested, 12% active; AID 686979; also: potency is read from the fitted curve at half-maximal effect; nearly all actives have a fitted effect of over 55% in size
#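 Chicken DT40 Tdp1-/- cells complemented with human TDP1, 400 cells/well, exposed to compounds plus 20 nM camptothecin for at least 48 h at 37 C; viability read as ATP content by CellTiter-Glo luminescence.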
# TDP1 cell noCPT – qHTS for Inhibitors of human tyrosyl-DNA phosphodiesterase 1 (TDP1): qHTS in cells in absence of CPT; DT40 Tdp1-/- hTDP1 cells, no CPT, ATP luminescence, 48 h; AID 686978, 2013; 420,000 tested, 15% active; Potency, µM (top dose mostly 46.2 µM), for inactives: at the highest dose activity change, negative = growth inhibition, usual class: inhibitors; also: potency is read from the fitted curve at half-maximal effect; nearly all actives have a fitted effect of over 55% in size
#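 No-CPT arm: Tdp1-/-;hTDP1 DT40 cells (400/well) plus compounds, incubated ≥48 hr at 37 °C. Readout CellTiter-Glo luminescence.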
# IL-1B inflam inh – inhibitors of inflammasome signaling (IL-1 beta secretion); 360,000 tested, 4.7% active; activity change, % at 57.5 µM; THP-1 LPS/ATP IL-1B secretion, AlphaLISA, 16 h; active compounds read low; in the data active = activity change below about -50%; inconclusive = mostly about -30% to -49%
#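 Secreted IL-1B measured by AlphaLISA bead assay after 16 h compound exposure of THP-1 cells; compounds (final up to 57.5 uM) added 1 h before LPS (250 ng/mL) and ATP (1.25 mM) stimulation; lower signal means less secretion.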
# HT1080-NT tox – kills 2HG-producing HT-1080-NT fibrosarcoma cells. HT-1080-NT fibrosarcoma viability, CellTiter-Glo ATP luminescence, 48 h. Potency, µM (top dose mostly 46.1 µM), inactives show at the top dose activity, negative = less viability, hits mostly cytotoxic. 360,000 tested, 1.6% active. AID 686970;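 also: NT is the 2HG producing partner of a matched IDH1 knockdown line; potency is read from the fitted curve at half-maximal effect; 0% = DMSO-treated cells and -100% = media-only wells without cells; nearly all actives have a fitted effect of over 55% in size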
#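 Read-out is CellTiter-Glo luminescence after 10 minutes at room temperature, following 48 hours' compound treatment of HT-1080-NT cells (750 cells/well, RPMI, 5% FBS, 37 degrees C).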
# HT1080 IDH1KD tx – HT-1080 IDH1 knockdown cell toxicity (counter line) | HT-1080 IDH1 knockdown viability, ATP luminescence, 48 h | AID 686971 | 360,000 tested, 2% active | Potency, µM (titrated, usually from 46.1 µM), for inactives: top-dose activity, negative = toxicity, actives largely listed as cytotoxic;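 also: potency is read from the fitted curve at half-maximal effect; 0% = DMSO wells and -100% = cell-free medium wells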
#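 % activity derives from luminescence (CellTiter-Glo), normalised to DMSO and no-cell wells. HT-1080-IDH1KD cells, 750/well, had 48 h compound exposure at 37 °C.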
# * hit, by the source's call; ? = inconclusive; · = not tested or not shown; [ ] = remark or other dose. Unless noted, calls follow the shape of the dose curve; as a rule, active = well fitted curve in the direction sought with a large enough effect; inconclusive = small, poorly fitted or top-dose-only effect, or another doubt; inactive = no such curve, though single readings can be large; an effect the other way counts as inactive or inconclusive. Unless noted, % is scaled to controls: 0 for no effect and ±100 for the full control effect.
SMILES,TDP1 cell CPT,TDP1 cell noCPT,IL-1B inflam inh,HT1080-NT tox,HT1080 IDH1KD tx
CCCN1CNc2c(c(=O)[nH]c(=S)n2CCc2ccc(Cl)cc2)C1,?,?,·,-7%,0%
CCOC(=O)c1ccc(NC(=O)c2nc[nH]c2C(=O)N[C@@H](C)CO)cc1,-1%,21µM*,?,1%,0%
O=C(O)CCCN1C(=O)/C(=C/c2ccncc2)SC1=S,?,?,-80*,?,-18%
CCOC(=O)C(=O)N(C)c1c(CC)nc2c(OCc3cccc(Cl)c3)cccn12,16µM*,?,18,9%,14%
COc1ccc(S(=O)(=O)N2CCC(Nc3ccccc3Cl)CC2)cc1,-21%,-13%,0,1%,2%
CC1(C)CC2CC(C)(CN2S(=O)(=O)c2ccc(C(=O)Nc3cccc(S(=O)(=O)N4CCOCC4)c3)cc2)C1 (stereo not drawn),4.1µM*,5.8µM*,-21,-20%,?
Cc1cnn(-c2ccc3nnc(-c4ccc(Cl)cc4)n3n2)c1,-29%,?,-14,4%,7%
CC(=O)NC(=S)Nc1cc(C(F)(F)F)ccc1N1CCOCC1,-7%,?,-61*,2%,1%
CCCCn1nnnc1C(c1cc2ccccc2o1)N1CCN(c2ncccc2C#N)CC1 (stereo not drawn),?,18µM*,-3,-1%,-13%
Cc1cccc(NC(=O)C(Cc2ccccc2)N2Cc3ccccc3C2=O)c1C (stereo not drawn),?,-6%,·,·,·
Cn1cc(C(=O)c2ccc(Cl)cc2Cl)cc1C(=O)N/N=C(\N)COc1ccc(F)cc1,?,16µM*,-1,-30%,?
Cc1cc(C)nc(N/N=C/C2=C(N3CCOCC3)C(=C/c3ccccc3)/CC2)n1,16µM*,12µM*,-23,-2%,-5%
CCOc1ccc(CNC(=O)CCc2cn(C)c3ccccc23)cc1OC,14%,0%,-9,11%,-2%
Oc1cc2cc(-c3csc(-c4ccc(F)cc4)n3)cc3c2n1CCC3,?,20µM*,·,·,·
O=C(Nc1ccc2oc(=O)ccc2c1)c1ccc(-c2ccccc2[N+](=O)[O-])o1,1%,?,23,18µM*,?
O=C(NC(c1ccc(Cl)cc1)c1cc(Cl)c2cccnc2c1O)c1cccnc1 (stereo not drawn),5.2µM*,4.1µM*,?,?,3.3µM*
Nc1ccc(-c2nc3c(Cl)cc(N)cc3[nH]2)cc1,5.8µM*,7.3µM*,?,2%,-13%
CCOc1ccc(NC(=O)CSc2nc3ccccc3nc2N2CCOCC2)cc1,21µM*,13µM*,3,-8%,8%
CCOc1ccccc1C(=O)NCC(=O)NCCCc1ccccc1,6%,-11%,-11,6%,5%
Cn1c(=O)c2c(nc(NCCc3ccccc3)n2CC(=O)NCCc2ccccc2)n(C)c1=O,-2%,5%,-6,22%,18%
CC(C)C(=O)NC(c1ccc(Cl)cc1Cl)c1ccc2cccnc2c1O (stereo not drawn),6.5µM*,5.2µM*,74,?,?
COC1=C(C)C(=O)C2=C(C1=O)C1C3CC4=C(C(=O)C(OC)=C(C)C4=O)C(CNC(=O)C(C)=O)N3C(C#N)C(C2)N1C (stereo not drawn),0.041µM*,0.026µM*,-99*,18µM*,0.082µM*
Cn1cc(-c2coc3c(C(=O)NCc4cccnc4)cccc23)cn1,?,23µM*,-4,1%,-1%
COCC1CCCC1OS(N)(=O)=O (stereo not drawn),10%,-4%,11,0%,14%
O=C(NCCCN1CCOCC1)c1ccc2c(=O)n(-c3ccc(F)c(Cl)c3)c(=S)[nH]c2c1,-5%,?,27,-10%,-9%
OC1CCCN(CC(O)COc2ccc(-c3ccccc3)cc2)C1 (stereo not drawn),?,23µM*,-26,?,?
Cc1ccc(N2CCN(C(=O)NC3CCCCC3)CC2)c(C)c1,?,?,-11,20%,16%
O=C(Cc1ccc(Cl)cc1)N/N=C/c1ccc(O)c(O)c1,?,13µM*,14,-16%,-29%
